The values that follow come from PubChem BioAssay.

Activity calls are given as the source filed them.

The nature of experiment [1]: A549 cell viability effects, profiling panel, calcein-AM fluorescence, 48 h, basal (AID 1162). The following applies: higher = more signal.
The nature of experiment [2]: adipocyte viability effects, profiling panel, cell-based, 3T3-L1 adipocytes, calcein-AM fluorescence, 48 h, basal (AID 1163). The settings on record: 3T3-L1 adipocytes viability, higher = more signal.
A short description of experiment [3]: HepG2 cell viability effects, profiling panel, calcein-AM fluorescence, 48 h, basal (AID 1164). The following applies: higher = more signal.
Experiment [4] in a line: MM1S cell viability effects, profiling panel, calcein-AM fluorescence, 48 h, basal (AID 1165).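 Note: viability of MM1S multiple myeloma cells under basal unstimulated conditions.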 The following applies: higher = more signal.
Experiment [5] in a line: basal RPMI8226 viability, no added stimulus, profiling panel, cell-based, calcein-AM fluorescence, 48 h, PK04 Diversity Set (AID 1166).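 Note: cells grown under basal conditions without added stimulus.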 The settings on record: RPMI8226 myeloma viability, higher = more signal.
Experiment [6] in a line: basal HepG2 mitochondrial membrane potential changes, profiling panel, cell-based, JC-1 fluorescence, 24 h, 100 nL compound (AID 1167). The settings on record: higher = more signal.
Experiment [7] can be described thus: basal 3T3-L1 adipocyte mitochondrial potential changes, profiling panel, cell-based, JC-1 fluorescence, 3T3-L1 adipocytes, 24 h, 100 nL compound (AID 1168). The following applies: JC-1 mitochondrial fluorescence, higher = more signal, called active from +8 up or from −8 down.
Experiment [8] can be described thus: basal RPMI8226 mitochondrial membrane potential changes, profiling panel, cell-based, JC-1 fluorescence, 24 h, 100 nL compound (AID 1169). The following applies: RPMI8226 myeloma, JC-1 mitochondrial potential fluorescence, higher = more signal.
Experiment [9] can be described thus: basal MM1S mitochondrial membrane potential changes, profiling panel, cell-based, JC-1 fluorescence, 24 h, 100 nL compound (AID 1170). The following applies: higher = more signal.
A short description of experiment [10]: A549 lung cancer cell viability effects, profiling panel, resazurin fluorescence, 24 h, PK04 Diversity Set (AID 1171). The settings on record: higher = more signal, called active from +8 up or from −8 down.
Note: test concentration not given here.

Take `COCCOC(=O)N1C(=O)[C@@]2(c3cc(C#CCCO)ccc31)[C@H](c1ccc(OCCO)cc1)N1[C@H](c3ccccc3)[C@H](c3ccccc3)OC(=O)[C@H]1[C@@H]2C(=O)N1CCc2cc(OC)c(OC)cc2C1`: the z-score in experiment [1] is -0.874; in [2] it was 0.586; in [3], 0.863; in [4] it was 0.541; in [5], 0.263; in [6] it was -0.0698. In addition, the z-score in experiment [7] was 1.79 (inactive); in [8], -0.299; in [9], -1.48; in [10], -0.533 (inactive).
In the case of `CCCCC(CC)C(O)C1C=CC2C(=O)NC(=O)C2N1Nc1ccccn1` (stereo not given), the z-score in [1] was 0.373; in experiment [2], -0.131; in [3], 1.12; in experiment [4], -0.11; in experiment [5], 0.581; in experiment [6], 0.0822. Also, the z-score was -0.506 (inactive) in experiment [7], 0.713 in experiment [8], -0.792 in experiment [9] and -0.858 (inactive) in [10].
As for `[N-]=[N+]=NCc1ccccc1[C@H]1OC(c2ccc(OCCCO)cc2)=N[C@@]1(Cc1ccccc1N=[N+]=[N-])C(=O)NCCN1CCOCC1`, the z-score was -0.71 in experiment [1]; -0.675 in experiment [2]; 0.0583 in experiment [3]; -1.71 in experiment [4]; -1.52 in [5]; -0.247 in [6]. For the same molecule, the z-score in experiment [7] was -0.738 (inactive); in experiment [8], -0.841; in [9], -0.549; in experiment [10] it was 0.0825 (inactive).
Take `CC(=O)NCCCC[C@@H]1NC(=O)[C@H]2C[C@@H](C(=O)NCCCCCN)[C@@H](c3cccc(OCCO)c3)N2C1=O`: the z-score was -0.0064 in [1]; 0.352 in experiment [2]; 0.491 in [3]; 0.701 in experiment [4]; 0.948 in [5]; 0.0469 in [6]. The z-score in experiment [7] was 0.408 (inactive); in [8], -0.38; in experiment [9] it was 0.155; in [10] it was 1.1 (inactive).
On to `N#Cc1ccc(NN2C(C(O)c3ccccc3)C=CC3C(=O)N(c4ccccc4)C(=O)C32)cc1` (stereo not given), for which the z-score in experiment [1] was -1.14; in experiment [2], -0.173; in [3], 0.216; in [4] it was -0.861; in [5], -0.32; in experiment [6], -0.782. Further, the z-score in experiment [7] is -0.182 (inactive); in experiment [8], 0.0989; in [9] it was 0.976; in experiment [10], -0.331 (inactive).
As to `O=C1c2ccccc2[C@](Cc2ccccc2I)(C(=O)NC2CC2)[C@H](c2ccc(CO)cc2)N1Cc1ccccc1Cl`, the z-score in experiment [1] is -0.138; in experiment [2], -0.103; in experiment [3], -0.0887; in [4], -1.39; in experiment [5], -0.715; in experiment [6] it was 0.833. The z-score in experiment [7] was -0.469 (inactive); in experiment [8], -0.332; in [9] it was -0.664; in [10], 0.623 (inactive).
In the case of `COC(=O)[C@]1(Cc2ccccc2N=[N+]=[N-])N=C(c2ccc(OCCCO)cc2)O[C@@H]1c1ccccc1`, the z-score in experiment [1] is -3.71; in experiment [2] it was 0.561; in experiment [3], -5.71; in experiment [4], -3.66; in [5] it was -4.01; in experiment [6] it was -2.54. For the same molecule, the z-score is 0.911 (inactive) in experiment [7], -1.01 in experiment [8], -2.86 in experiment [9] and -5.19 (inactive) in experiment [10].
For `COCCOC(=O)N1C(=O)[C@@]2(c3cc(C#CC4(O)CCCCCC4)ccc31)[C@H](C(=O)N1CCc3cc(OC)c(OC)cc3C1)[C@H]1C(=O)O[C@H](c3ccccc3)[C@H](c3ccccc3)N1[C@@H]2c1ccccc1OCCO`, the z-score is 0.863 in [1]; 1.59 in [2]; 0.898 in [3]; -0.401 in experiment [4]; -1.47 in experiment [5]; 0.782 in [6]. Also, the z-score in experiment [7] is 1.29 (inactive); in [8], -0.477; in experiment [9] it was -0.952; in experiment [10] it was 0.993 (inactive).
Turning to `COc1ccccc1CN1C(=O)c2ccccc2[C@@H](C(=O)NCC(C)C)[C@@H]1c1ccc(CO)cc1`, the z-score in experiment [1] is 0.467; in experiment [2], 0.796; in experiment [3], 0.306; in experiment [4], 0.869; in experiment [5], -2.01; in experiment [6], 0.962. In addition, the z-score in experiment [7] is -1.09 (inactive); in experiment [8], 0.398; in [9] it was 0.544; in [10] it was -0.624 (inactive).
For `CC(C)CNC(=O)[C@@]1(c2ccc([N+](=O)[O-])cc2)CC(=O)N(C(C)C)[C@@H]1c1ccc(CO)cc1`, the z-score in experiment [1] was 0.264; in [2], -0.0455; in experiment [3], 0.0153; in experiment [4] it was -1.07; in [5] it was 0.399; in experiment [6] it was 0.621. The z-score in [7] was -0.167 (inactive); in experiment [8] it was 0.604; in experiment [9], -0.131; in [10], 0.591 (inactive).
As for `O=C1C2C=CC(C(O)c3ccccn3)N(Nc3ccccc3)C2C(=O)N1c1ccccc1` (stereo not given), the z-score in experiment [1] is 0.312; in [2], -1.46; in experiment [3], 0.593; in experiment [4], 0.111; in [5], -0.0462; in experiment [6] it was -0.568. Moreover, the z-score in experiment [7] was -0.467 (inactive); in [8], -0.234; in experiment [9], -1.11; in experiment [10], -0.752 (inactive).
For `C[C@H]1NC(=O)C([C@@H](C)OCc2ccccc2)NC(=O)[C@@]23C(=O)N[C@@H](Cc4ccccc4)C2[C@H](C)[C@@]2(C)O[C@H]2C3/C=C/CC/C=C/CNC1=O` (stereo not given in full), the z-score was 0.33 in experiment [1]; 0.221 in [2]; 0.456 in experiment [3]; -0.728 in experiment [4]; -1.2 in [5]; 2.67 in [6]. The z-score in experiment [7] is 0.434 (inactive); in experiment [8], 0.452; in experiment [9], 1.84; in [10], -0.757 (inactive).
Turning to `CC(C)(C)OC(=O)CC[C@@]1(C(=O)N2CCCCC2)N=C(c2ccc(OCCCO)cc2)O[C@@H]1c1ccccc1N=[N+]=[N-]`, the z-score is 0.611 in [1]; -0.351 in [2]; 0.733 in experiment [3]; -0.993 in experiment [4]; -2.16 in [5]; 1.52 in [6]. The z-score was 3.17 (inactive) in experiment [7], -1.1 in experiment [8], -0.993 in experiment [9] and -0.328 (inactive) in experiment [10].
As for `C=C(COC)C(=O)CC[C@H](OC(=O)c1ccccc1-c1ccccc1C(=O)O)c1ccc(CO)o1`, the z-score is -0.643 in experiment [1]; -0.398 in experiment [2]; -0.985 in experiment [3]; 0.232 in experiment [4]; -0.0416 in [5]; -1.01 in experiment [6]. Moreover, the z-score in experiment [7] was -0.345 (inactive); in experiment [8] it was 0.12; in [9] it was 0.433; in [10], -0.256 (inactive).
Turning to `CCCCCCC#C[Si](O[C@H](c1ccccc1)c1cn(Cc2cccc(Cl)c2)nn1)(C(C)C)C(C)C`, the z-score in experiment [1] was 1.11; in experiment [2], -0.896; in [3], 0.761; in experiment [4], 0.481; in [5], -0.695; in experiment [6] it was 3.44. The z-score in experiment [7] was 0.169 (inactive); in experiment [8], -0.149; in experiment [9], -1.06; in [10], 2.58 (inactive).
With `COCCOC(=O)N1C(=O)[C@@]2(c3cc(C#CCCO)ccc31)[C@H](C(=O)N1CCc3cc(OC)c(OC)cc3C1)[C@H]1C(=O)O[C@H](c3ccccc3)[C@H](c3ccccc3)N1[C@@H]2c1ccc(OCCO)cc1`, the z-score in experiment [1] was 1.31; in experiment [2], 1.05; in experiment [3], 1.15; in experiment [4] it was 0.214; in experiment [5] it was 1.23; in experiment [6] it was -0.495. Further, the z-score is 1.21 (inactive) in experiment [7], -0.532 in experiment [8], -0.901 in [9] and 0.86 (inactive) in [10].
